Test results taken from PubChem BioAssay (NCI).
The panel holds about 83,000 compounds, 20% with a hit somewhere; the sample as a whole holds those more often.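 Each cell line was grown in a 96-well plate and treated with one concentration of compound for 48 hours. Values below 10 were considered active.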 Values without a mark were called inactive. Calls of active or inactive are those of the source.

The molecules below were run on HOP-62 NSCLC (assay: NCI-60 one-dose screen, 48 h (100 = growth as untreated, 0 = no growth, -100 = all killed)). Conditions: 10 µM unless noted.
Description: Growth inhibition of the HOP-62 human Non-Small Cell Lung tumor cell line is measured as a screen for anti-cancer activity. Cells are grown in 96 well plates and exposed to the test compound for 48 hours. Compounds are tested at a single concentration, which is 10^-5 M for most compounds. The reported endpoint is percent growth (GI% or GIPRCNT), where numbers from 0 - 100% represent growth inhibition, and numbers from -100% - 0 represent cell death. For example, a value of 40 represents 60% growth inhibition. A value of 0 means no net growth occurred over the course of the experiment. A value of -40 indicates 40% of cells at the beginning of the experiment died by the end of the experiment. A value of -100 means all cells are dead at the end of the experiment.
NCI-60 Human Tumor Cell Lines Screen was performed using the standard one-dose NCI protocol, which is described in more detail at https://dtp.cancer.gov/discovery_development/nci-60/default.htm.
Compounds with GIPRCNT values below 10 were considered active. Activity score was based on GIPRCNT using the following formula: […]
Score is 0 for GIPRCNT values of 100 or above, 50 for GIPRCNT values of 0, and 100 for GIPRCNT values of -100.
In the case of `Cn1cc(-c2ccc3nc(-c4ccc(CC(=O)Nc5cc(C(C)(C)C)no5)cc4)cnc3c2)cn1`, the growth is reported as 61.3% [30 µM]. `COC(=O)CCCNC(=O)C(=O)c1c(O)c(O)c(C(C)C)c2cc(C)c(-c3c(C)cc4c(C(C)C)c(O)c(O)c(C(=O)C(=O)NCCCC(=O)OC)c4c3O)c(O)c12` was tested, and the growth was 13%. Work on `C=C1C(=O)O[C@H]2[C@H]1CC/C(COC(=O)/C=C/C(=O)NCc1ccc(Cn3c(=O)sn(-c4ccccc4)c3=O)cc1)=C\CC[C@@]1(C)O[C@@H]21` yielded a growth of 85.5%. Molecule `NC(N)=N/N=C/c1ccc(Br)cc1` has a growth of 10.2%. `COc1cc2oc3cc(C)oc(=O)c3c2cc1OC` showed a growth of 93.2%. For `COc1ccc(-c2nc3ccccn3c2/C=C/C(=O)c2cc(OC)c(OC)c(OC)c2)cc1`, the growth was 70.8%. For `CCCCCCCCN(CCCCCCCC)C(=N)c1ccnc2ccccc12`, the growth was -85.7% (active). For `C=C1C(=O)O[C@H]2[C@H]1CC/C(COC(=O)NCc1ccc(Cn3c(=O)sn(CCCCl)c3=O)cc1)=C\CC[C@@]1(C)O[C@@H]21`, the growth was 87.2%. Work on `C[C@]12CCC(=O)C[C@H]1CC[C@@H]1[C@@H]2CC[C@@]2(C)[C@H]1CC[C@]2(O)C(=O)CO` yielded a growth of 105%. Work on `O=C1N/C(=N/O)S/C1=C/c1cn(-c2ccccc2)nc1-c1ccccc1` yielded a growth of 98%. `CCc1c(C(=O)N[C@@H]2c3cc(Cl)ccc3CC[C@@H]2O)[nH]c(C)c1C(C)=O` gave a growth of 72.1%. `O=S(=O)(Nc1ccsc1-c1nc(-c2ccccc2)no1)c1cc(Cl)cc(Cl)c1` showed a growth of 76.2%. Work on `CCOC(=O)c1sc(-c2ccc(OS(=O)(=O)c3ccc(C(C)(C)C)cc3)c(C=O)c2)nc1C` yielded a growth of 52%. Work on `C[C@@H]1CC[C@@H]2[C@@H]1[C@H](OC(=O)/C=C/c1ccccc1)[C@]1(C3CCCCC3)C[C@@H](NC(=O)CO)[C@@]2(C)O1` yielded a growth of 112%. With `Cc1ccc(/C(=N\N=C(N)N)c2ccccc2)cc1` the growth was -30.4% (active). `c1ccc([P+](CCCc2n(Cc3ccc4ccccc4c3)c3ccccc3[n+]2Cc2ccc3ccccc3c2)(c2ccccc2)c2ccccc2)cc1` showed a growth of 61.6%. With `Cl.Fc1c[c-]c(-c2ccccn2)c(F)c1.[Pt].c1ccc([PH+](c2ccccc2)c2ccccc2[PH+](c2ccccc2)c2ccccc2)cc1` the growth was -62.2% (active). For `N#C/C(=C\c1ccc(Br)cc1)n1nnc2ccccc21`, the growth was 17.9%. For `CCn1c(Sc2nnc(NC(C)=O)s2)nc2c1c(=O)n(C)c(=O)n2C`, the growth was 99.4%. `CC(=O)Nc1ccc(C(=O)/C=C/c2ccccc2)cc1` gave a growth of 101%. `O=C(NCc1cn(Cc2cccc(Oc3ccccc3)c2)nn1)c1cccnc1NCc1ccc(Cl)cc1` was tested, and the growth was 40.7%. `CCN(CCO)CC(=O)c1cc(Cl)cc(Cl)c1Cl` showed a growth of 94.8%. With `C[C@H]1[C@H](C)CC[C@]2(C(=O)N3CCN(C)CC3)CC[C@]3(C)C(=CC[C@@H]4[C@@]5(C)C/C(=C/c6cccnc6)C(=O)C(C)(C)[C@@H]5CC[C@]43C)[C@H]12` the growth was -95.9% (active). `COc1cccc(CCC2CCCN(c3cc(C)nc(N)n3)C2)c1` (stereo not given) showed a growth of 59.4%. `Cc1[nH]c(-c2nc3ccccc3[nH]2)c(C)c1C(=O)N1CCc2sccc2C1` showed a growth of 98.2%. In the case of `O=C(NCCN1CCC(O)CC1)c1cc2c(o1)C(=O)c1ccccc1C2=O`, the growth is reported as -66.6% (active). `CC(C)c1ccc(C(=O)OC(=O)c2ccc(C(C)C)cc2)cc1` was tested, and the growth was 86.2%. `CCN(CC)CCOC(=O)N1c2ccccc2Sc2ccccc21` showed a growth of 88.7%. Molecule `CN1CCC(=C2c3ccccc3C=Cc3ccccc32)CC1` has a growth of 83.4%. `Cc1nc(C)c(-c2nn3c(-c4cccc(F)c4)nnc3s2)s1` showed a growth of 98.7%. In the case of `O=C1c2ccccc2C(=O)c2cc(Cn3cc[n+](Cc4ccc5ccccc5c4)c3)ccc21`, the growth is reported as 107%. In the case of `O=S(=O)(NCCNc1cc(-c2c(-c3cccc(O)c3)nc3sccn23)ccn1)c1ccc(Br)cc1`, the growth is reported as 102%. Work on `COc1cc(-c2ccc(-c3ccc(C(=N)N)nc3)s2)cc(OC)c1OC` yielded a growth of 67.9%. Molecule `CC(=O)c1sc(-c2ccccc2)cc1N` has a growth of 94.4%. `O=C1C(Cl)C(c2ccccc2Cl)N1n1cnnc1` (stereo not given) was tested, and the growth was 73.5%. For `C=C(C)[C@@H]1CC[C@]2(CO)CC[C@]3(C)[C@H](CC[C@@H]4[C@@]5(C)C=C(C#N)C(=O)C(C)(C)[C@@H]5CC[C@]43C)[C@@H]12`, the growth was 23.2%. `Cc1c(Cl)cccc1NS(=O)(=O)c1ccccc1` gave a growth of 112%. `COc1ccc(OC)c(Nc2nc3nonc3nc2Nc2cccc(Br)c2)c1` was tested, and the growth was 8.04% (active). In the case of `O=[N+]([O-])c1ccc2[nH]cc(-c3c4ccsc4cc4[nH]c5ccc([N+](=O)[O-])cc5c34)c2c1`, the growth is reported as 10.8%. In the case of `COc1cc(/C=C/C(=O)c2cccc(-n3cc(-c4ccccc4)[nH]c3=O)c2)cc(OC)c1OC`, the growth is reported as 7.01% (active).
